Results published in PubChem BioAssay.
Values joined by “and” are separate entries in the source; they are usually repeats but may differ in a detail not shown here. Identical values can stand only once. Active and inactive are the calls of the source.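 Rule for the calls, unless noted: active = compounds that lower survival of DLD-1 colon cancer cells in the luminescence readout, no cutoff given; inactive = the rest.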

Legend:
[1] = polyglutamine-triggered caspase-3 activation inhibitors, cell-based (AID 1583); conditions: polyglutamine-induced caspase-3 activation, cell assay; stronger effect = higher value;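 tested at 10 µM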
[2] = hESC survival regulators, cell-based (AID 493140; call rule not given here;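 note: cells exposed to compounds for four days before counting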); conditions: human embryonic stem cell survival screen; stronger effect = higher value
[3] = stimulators of insulin release from INS-1E, primary screen, cell-based, 5 mM glucose, NPC library (AID 1117329;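 active = compound raises insulin release from rat beta cells at 5 mM glucose, no numeric limit stated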); conditions: rat INS-1E insulin secretion, at 10 µM, stronger effect = higher value
[4] = growth inhibition of GSK3B-pretreated HCT116 cells – cell-based, CellTiter-Glo, 0.2 to 20 µM (AID 1117336;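 active = compounds lowering colon cancer cell viability after pretreatment blocking the GSK3B kinase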); conditions: HCT116 viability after GSK3B inhibitor, at 20 µM, stronger effect = higher value
[5] = inhibition of endothelial tube formation, primary screen, imaging, VEGF stimulated, CD31 staining, tube area, NPC library (AID 1117340;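 active = compound that reduces growth-factor-driven endothelial tube area in a mixed cell culture, no cutoff stated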); conditions: VEGF-stimulated ADSC/ECFC co-culture, at 10 µM, stronger effect = higher value
[6] = glucagon-like peptide 1 release enhancers, primary assay, NCI-H716 cell line, NPC library (AID 1117341;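 active = compound raises GLP1 secretion from the human gut endocrine cells, with no numeric limit stated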); conditions: NCI-H716 cells, at 10 µM, stronger effect = higher value
[7] = HCT116 colon cancer cell growth inhibition, primary screen, CellTiter-Glo luminescence, NPC library (AID 1117342;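 active = compounds that lower survival of HCT116 colon cancer cells in the luminescence readout, no numeric limit stated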); conditions: at 20 µM (top of the series)
[8] = CellTiter-Glo luminescent readout of SW480 viability loss, NPC library primary (AID 1117343;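 active = compounds that lower viability of the colon cancer cells in the luminescence readout, with no numeric limit stated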); conditions: CellTiter-Glo luminescence; at 20 µM (top of the series) unless noted
[9] = decreased DLD-1 cellular survival, CellTiter-Glo luminescent readout, NPC compound collection, primary HTS (AID 1117346); conditions: DLD-1 viability, CellTiter-Glo luminescence; at 20 µM (top of the series)
[10] = target: 6-phosphogluconate dehydrogenase, decarboxylating (Homo sapiens) (UniProt P52209); test: 6PGD enzyme inhibitors, primary screen, biochemical, human, recombinant enzyme, NADPH absorbance (AID 1159550;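 active = at least 20% inhibition of 6-phosphogluconate dehydrogenase activity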); conditions: recombinant 6PGD, NADPH absorbance 341 nm; at 10 µM; stronger effect = higher value
[11] = modulation of C. elegans fzo-1 (AID 1259413; call rule not given here;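 note: fzo-1 mutant C. elegans worms in liquid wells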); conditions: C. elegans fzo-1 modulator screen, mean read-out; stronger effect = higher value
[12] = differential killing of epithelial or mesenchymal cells, primary screen, imaging, PC-3E GFP, TEM4-18 mCherry, co-culture (AID 1345086;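 active = compounds killing one labelled cell type while sparing the other, by normalised counts and ratio limits, not self-fluorescent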;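 for all read-outs here: cells exposed to compound for 72 h before imaging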;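 for red/green cell ratio (normalised): normalised mesenchymal count divided by normalised epithelial count so high means epithelial killing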); conditions: imaging cell counts, at 1 µM; for red/green cell ratio (normalised): actives lie on both sides, counts scaled to control wells, 1 = unselective
[13] = survival rescue of mitochondrial mutant cells in low glucose, primary screen, MELAS cybrids, Rieske KO mouse fibroblasts, CellTiter-Glo (AID 1508586;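 active = mean z-score across replicates of 1.96 or higher in either the MELAS or the Rieske mutant cell line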;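 note: z relative to plate mean and SD of compound and empty wells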)
[14] = target: NAD(+) hydrolase SARM1 (Homo sapiens) (UniProt Q6SZW1); test: SARM1 TIR NADase inhibitors, cell lysate, NAD-Glo luminescence (AID 1508614;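 active = compound whose remaining NAD level is above about 45 nM, limit read from the data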;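 note: higher remaining NAD means stronger inhibition of SARM1 NADase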); conditions: SAM-TIR HEK293T lysate NADase, at 1 µM, stronger effect = higher value
[15] = target: Mitogen-activated protein kinase 7 (Homo sapiens) (UniProt Q13164); test: ERK5 transactivation activators in reporter cells, primary screen, cell-based, HTS (AID 1508626;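 active = luciferase signal above three times the same-plate solvent-only control wells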;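 note: luciferase driven by Gal4-ERK5 fusion binding five Gal4 sites before minimal TATA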); conditions: HeLa Gal4-ERK5 transactivation, 18 h, at 5 µM, stronger effect = higher value
[16] = viability rescue of complex I mutant cybrids, primary screen, cell-based, galactose medium, ATP luminescence (AID 1645843;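 active = z-score of at least 1.8 in each of two replicates, scored against plate mean and spread of sample wells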;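 note: positive z means more ATP and so rescue of galactose-driven cybrid death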); conditions: complex I mutant cybrid cells, 72 h, stronger effect = higher value
[17] = stimulators of nuclear beta-catenin in C2C12, primary screen, imaging, WNT3A-conditioned medium, mouse C2C12, NPC library (AID 1117326; in the data active = nuclear beta-catenin stimulation mostly above about 4.2%, no sharp cut-off; inactive = mostly below about 10%); conditions: stronger effect = higher value
[18] = liver-stage malaria parasite growth inhibition, primary screen, cell-based, HepG2, luciferase luminescence, HepG2 viability (AID 624349; in the data active = parasite load remaining mostly below about 12%, no sharp cut-off; inactive = mostly above about 10%;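 note: 100% = mean of DMSO negative control wells on the same plate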); conditions: P. berghei liver stage in HepG2, luciferase luminescence, concentration not given here; parasite load remaining: stronger effect = lower value; viability: measured here: HepG2 viability without parasites
[19] = sensitizers of A549 cells to miR-34 induction, primary screen, imaging, A549 dox-inducible miR-34, nuclei and caspase counts (AID 1347080;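 active = compounds whose cell count with miR-34 switched on is under 0.7 times the count with it off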); conditions: A549 miR-34 inducible, Hoechst nuclei count, 48 h
[20] = measured here: epithelial PC-3E GFP cell survival
[21] = measured here: mesenchymal TEM4-18 mCherry cell survival
[22] = MELAS cybrid survival, CellTiter-Glo 48 h, stronger effect = higher value
[23] = Rieske KO mouse fibroblast survival, CellTiter-Glo 72 h

Chain of Mitogen-activated protein kinase 7 (Homo sapiens) (Q13164 whole entry, looked up, the tested form may be a part): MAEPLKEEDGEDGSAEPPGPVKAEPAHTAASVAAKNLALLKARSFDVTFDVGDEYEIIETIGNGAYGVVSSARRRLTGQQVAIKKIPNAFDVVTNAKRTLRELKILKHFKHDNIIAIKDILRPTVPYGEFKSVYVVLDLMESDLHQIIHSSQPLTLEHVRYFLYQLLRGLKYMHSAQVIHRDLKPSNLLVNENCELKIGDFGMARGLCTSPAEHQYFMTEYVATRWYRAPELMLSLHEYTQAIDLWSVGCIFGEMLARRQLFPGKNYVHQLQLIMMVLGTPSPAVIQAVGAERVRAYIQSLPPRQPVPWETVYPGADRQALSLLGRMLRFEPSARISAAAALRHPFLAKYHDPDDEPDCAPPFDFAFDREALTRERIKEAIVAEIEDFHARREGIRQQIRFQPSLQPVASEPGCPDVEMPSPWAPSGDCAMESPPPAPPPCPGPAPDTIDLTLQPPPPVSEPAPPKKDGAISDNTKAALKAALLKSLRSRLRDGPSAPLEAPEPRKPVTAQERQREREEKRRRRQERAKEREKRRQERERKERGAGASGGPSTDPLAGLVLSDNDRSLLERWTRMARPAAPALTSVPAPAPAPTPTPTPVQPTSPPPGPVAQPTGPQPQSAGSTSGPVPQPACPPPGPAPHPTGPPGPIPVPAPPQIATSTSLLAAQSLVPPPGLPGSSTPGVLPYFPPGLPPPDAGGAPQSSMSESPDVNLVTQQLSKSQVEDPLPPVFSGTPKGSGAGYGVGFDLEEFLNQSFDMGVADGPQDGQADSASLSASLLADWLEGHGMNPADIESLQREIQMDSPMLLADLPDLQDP
Chain of NAD(+) hydrolase SARM1 (Homo sapiens) (Q6SZW1 whole entry, looked up, the tested form may be a part): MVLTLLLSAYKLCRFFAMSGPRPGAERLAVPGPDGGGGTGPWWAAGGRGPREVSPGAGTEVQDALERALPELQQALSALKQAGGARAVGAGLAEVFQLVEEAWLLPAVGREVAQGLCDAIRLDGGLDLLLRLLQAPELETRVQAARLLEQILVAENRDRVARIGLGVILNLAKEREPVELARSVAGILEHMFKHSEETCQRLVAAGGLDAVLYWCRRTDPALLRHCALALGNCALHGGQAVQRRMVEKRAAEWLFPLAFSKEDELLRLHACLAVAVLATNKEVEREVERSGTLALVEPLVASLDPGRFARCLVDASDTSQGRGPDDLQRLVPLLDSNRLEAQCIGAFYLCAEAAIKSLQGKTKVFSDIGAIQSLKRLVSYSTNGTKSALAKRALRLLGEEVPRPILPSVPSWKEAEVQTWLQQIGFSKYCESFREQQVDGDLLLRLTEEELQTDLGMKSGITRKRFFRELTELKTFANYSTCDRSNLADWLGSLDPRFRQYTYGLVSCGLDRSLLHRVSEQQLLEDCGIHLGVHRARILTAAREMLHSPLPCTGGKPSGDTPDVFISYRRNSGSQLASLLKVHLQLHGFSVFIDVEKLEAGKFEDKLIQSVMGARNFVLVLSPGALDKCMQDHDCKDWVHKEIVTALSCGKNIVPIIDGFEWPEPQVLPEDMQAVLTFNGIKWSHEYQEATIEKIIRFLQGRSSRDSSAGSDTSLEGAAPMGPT
Chain of 6-phosphogluconate dehydrogenase, decarboxylating (Homo sapiens) (P52209 whole entry, looked up): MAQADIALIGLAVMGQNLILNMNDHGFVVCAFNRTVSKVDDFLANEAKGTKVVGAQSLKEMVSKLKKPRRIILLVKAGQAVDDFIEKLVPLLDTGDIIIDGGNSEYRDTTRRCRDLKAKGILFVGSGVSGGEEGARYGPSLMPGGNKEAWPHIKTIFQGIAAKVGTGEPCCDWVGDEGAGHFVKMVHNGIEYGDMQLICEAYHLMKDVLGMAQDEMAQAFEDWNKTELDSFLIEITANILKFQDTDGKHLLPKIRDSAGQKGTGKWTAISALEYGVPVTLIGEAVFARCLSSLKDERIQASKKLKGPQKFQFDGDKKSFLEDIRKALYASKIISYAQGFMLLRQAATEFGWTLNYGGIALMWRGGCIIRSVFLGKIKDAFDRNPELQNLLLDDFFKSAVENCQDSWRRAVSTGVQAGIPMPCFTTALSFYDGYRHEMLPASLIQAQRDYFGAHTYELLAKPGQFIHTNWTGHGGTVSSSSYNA

Cc1cc(NS(=O)(=O)c2ccc(N)cc2)no1
inactive: survival [2] 30.6 | insulin secretion stimulation [3] -2.1% | viability decrease [4] 1.7% | tube area decrease [5] 1.9% | GLP1 secretion stimulation [6] 1.9% | inhibition of viability [7] -6.5% | viability decrease (inhibition) [8] -7.9% | viability decrease (inhibition) [9] 3.95% | inhibition [10] 11.1% | mean signal [11] 252 | red/green cell ratio (normalised) [12] 1.25 | z-score [13, 22] -0.296 and -0.181 | remaining NAD [14] 10 nM | luciferase signal [15] 64 AU | z-score [16] 0.255
-0.35 and -0.048: z-score [13, 23]
23.4%: inhibition [1]
1.32: normalised cell number [12, 21]
1.05: normalised cell number [12, 20]

CC(C)CCCC(C)NCCC(C)C (centres undefined)
inactive: nuclear beta-catenin stimulation ([17]; at 10 µM) -1.6% | viability decrease [4] -5.2% | inhibition of viability [7] -0.4% | viability decrease (inhibition) [8] -8.8% | viability decrease (inhibition) [9] 1.8%
2.7%: nuclear beta-catenin stimulation ([17]; stimulation, at 2 µM)

CC(C)(C)NC(=O)[C@@H]1C[C@@H]2CCCC[C@H]2CN1C[C@@H](O)[C@H](Cc1ccccc1)NC(=O)[C@H](CC(N)=O)NC(=O)c1ccc2ccccc2n1
inactive: insulin secretion stimulation [3] 1.9% | viability decrease [4] 45.8% | tube area decrease [5] 29.6% | GLP1 secretion stimulation [6] -3.7%
active: inhibition of viability [7] 74% | viability decrease (inhibition) [8] 92.3% | viability decrease (inhibition) [9] 88.3%

Oc1ccc(O)cc1
0.837 and 1.69: fold change ([19]; measured here: relative caspase fold change +Dox/-Dox)
1.29: normalised cell number [12, 21]
inactive: parasite load remaining [18] 24.8% and -0.995% | nuclear beta-catenin stimulation ([17]; at 10 µM) 10.9% | viability decrease [4] 45.2% | inhibition of viability [7] -47.7% | viability decrease (inhibition) [8] 20.4% | viability decrease (inhibition) [9] -15% | inhibition [10] 10.8% | red/green cell ratio (normalised) [12] 1.14 | fold change ([19]; stronger effect = lower value, cell number ratio, induced over uninduced) 0.97 and 0.922 | remaining NAD [14] 10 nM | luciferase signal [15] 40 AU | z-score [16] -1.04
8040 and 8490: cell count ([19]; measured here: total cells without miR-34 induction)
14.4%: nuclear beta-catenin stimulation ([17]; stimulation, at 2 µM)
92.7% and 79.1%: viability [18]
1.14: normalised cell number [12, 20]
7800 and 7820: cell count ([19]; measured here: total cells with miR-34 induction, stronger effect = lower value)

O=C(O)CCc1nc(-c2ccccc2)c(-c2ccccc2)o1
-0.145 and -0.466: z-score [13, 23]
1.14: normalised cell number [12, 20]
inactive: survival [2] 5.67 | insulin secretion stimulation [3] 1.3% | viability decrease [4] -61.8% | tube area decrease [5] -17.6% | GLP1 secretion stimulation [6] 2.2% | inhibition of viability [7] 9.15% | viability decrease (inhibition) [8] 8.7% | viability decrease (inhibition) [9] -5.7% | inhibition [10] -3.27% | mean signal [11] 247 | red/green cell ratio (normalised) [12] 1.03 | z-score [13, 22] -0.226 and -0.656 | remaining NAD [14] 10 nM | luciferase signal [15] 44 AU | z-score [16] 0.9 and 1.19
1.18: normalised cell number [12, 21]
